Values joined by “and” are separate entries in the source; they are usually repeats but may differ in a detail not shown here. Equal values may be shown once. The panel holds about 79,000 compounds, 15% with a hit somewhere; the sample as a whole holds those more often. Some structures have more than one record in an assay (separate samples or runs), and their calls can disagree. Active and inactive are the calls of the source. Cut-off read from the data, not from the text of the source: active = growth inhibition above about 70%; inactive = the rest.
Experiments:
[1] = NCI Yeast Anticancer Drug Screen. Data for the rad52 strain (AID 147);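 note: 0% = growth of vehicle-treated control cultures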; settings: S. cerevisiae rad52 mutant growth inhibition, stronger effect = higher value
Summary of the method: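 DNA repair-defective yeast; compound exposure; growth scored against vehicle controls.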

[2] = NCI Yeast Anticancer Drug Screen. Data for the wt1 strain (AID 149);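 note: 0% = growth of vehicle-treated wt1 cultures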; settings: S. cerevisiae wt1 strain (SPY 50644) growth inhibition, stronger effect = higher value
Summary of the method: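 wt1 strain grown with compound or vehicle; inhibition taken from the growth difference.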

[3] = NCI Yeast Anticancer Drug Screen. Data for the rad50EPP+ strain (AID 151);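 note: 0% = growth of vehicle-treated control cultures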; settings: S. cerevisiae rad50 mutant strain, stronger effect = higher value
Summary of the method: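 rad50EPP+ yeast treated with test compounds. Readout: growth vs vehicle control.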

[4] = NCI Yeast Anticancer Drug Screen. Data for the rad50 strain (AID 155);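 note: 0% = growth of vehicle-only cultures of the same strain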; settings: S. cerevisiae rad50 strain growth inhibition, stronger effect = higher value
Summary of the method: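 DNA repair mutant yeast, compound exposure, growth read-out; inhibition is taken relative to vehicle.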

[5] = NCI Yeast Anticancer Drug Screen. Data for the mec2-1 strain (AID 157); settings: S. cerevisiae mec2-1 strain, stronger effect = higher value
Summary of the method: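 Growth inhibition is read against vehicle-treated controls after compound exposure of the mec2-1 yeast strain, which is defective in DNA damage repair or cell cycle control.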

[6] = NCI Yeast Anticancer Drug Screen. Data for the sgs1 mgt1 strain (AID 161);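 note: 0% = growth of cultures given vehicle only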; settings: S. cerevisiae sgs1 mgt1 strain, stronger effect = higher value
Summary of the method: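 Compounds are added to genetically altered yeast, and growth is compared with cultures given vehicle alone to give percent inhibition.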

[7] = NCI Yeast Anticancer Drug Screen. Data for the CLN2oe strain (AID 163);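 note: 0% = growth of vehicle-only control cultures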; settings: S. cerevisiae CLN2oe strain, stronger effect = higher value
Summary of the method: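 Compound-treated yeast; growth vs vehicle ctrl = % inhibition. Genetically altered strain (cell-cycle control).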

[8] = NCI Yeast Anticancer Drug Screen. Data for the cln2 rad14 strain (AID 165);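 note: 0% = growth equal to vehicle treated cultures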; settings: S. cerevisiae cln2 rad14 strain, stronger effect = higher value
Summary of the method: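 Growth inhibition, relative to vehicle-treated controls, is the read-out. The test organism is a yeast strain with defined genetic alterations, cln2 rad14.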

[9] = NCI Yeast Anticancer Drug Screen. Data for the bub3 strain (AID 167); settings: S. cerevisiae bub3 mutant strain, stronger effect = higher value
Summary of the method: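 In this screen, a yeast mutant lacking normal mitotic checkpoint function is challenged with compound. Relative growth versus vehicle gives the inhibition value.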

[10] = NCI Yeast Anticancer Drug Screen. Data for the wt2 strain (AID 169);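 note: 0% = growth of vehicle-treated yeast cultures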; settings: S. cerevisiae wt2 strain growth inhibition, stronger effect = higher value
Summary of the method: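 Compound exposure of yeast; growth compared with vehicle controls; inhibition reported.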

[11] = NCI Yeast Anticancer Drug Screen. Data for the sgs1 strain (AID 173);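 note: 0% = growth of vehicle-only control cultures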; settings: S. cerevisiae sgs1 mutant, stronger effect = higher value
Summary of the method: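 Compounds applied to genetically altered yeast; growth compared with vehicle-treated cultures to give % inhibition.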

[12] = NCI Yeast Anticancer Drug Screen. Data for the mlh1 rad18 strain (AID 175); settings: S. cerevisiae mlh1 rad18 strain growth inhibition, stronger effect = higher value
Summary of the method: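 Cells of a genetically altered yeast strain, deficient in DNA damage repair, were treated with compound. Their growth was then compared with that of vehicle-treated cultures to give inhibition.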

[13] = NCI Yeast Anticancer Drug Screen. Data for the rad14 strain (AID 159);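 note: 0% = growth of vehicle-treated control cultures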; settings: S. cerevisiae rad14 strain growth inhibition, stronger effect = higher value
Summary of the method: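 DNA repair-defective yeast, compound-exposed; % growth inhibition derived by comparison with vehicle-treated controls.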

[14] = NCI Yeast Anticancer Drug Screen. Data for the mlh1 strain (AID 171);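 note: 0% = growth of vehicle-treated control cultures of the same strain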; settings: S. cerevisiae mlh1 strain growth inhibition, stronger effect = higher value
Summary of the method: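 Compounds are applied to a genetically altered yeast strain, and its growth is compared with that of vehicle-treated cultures to give percent inhibition.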

[15] = NCI Yeast Anticancer Drug Screen. Data for the rad18 strain (AID 177); settings: S. cerevisiae rad18 mutant growth inhibition, stronger effect = higher value
Summary of the method: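 Compounds are applied to a repair-deficient yeast strain, and growth is compared with that of vehicle-treated cultures to give percent inhibition.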

[16] = at 5.0 µM (retest, dose inferred, filed as 0.5)
[17] = at 50.0 µM (retest, dose inferred, filed as 5.0)

Measured: growth inhibition

CN(C)c1ccc(/C=C/c2ccnc3ccccc23)cc1N
81.8% (active) and 0.6% (inactive): [12]; at 50.0 µM
43% (inactive) and 95% (active): [6]; [17]
81.6% (active) and -6.75% (inactive): [9]; at 50.0 µM
-6% (inactive) and 94% (active): [5]; [17]
5% (inactive) and 89% (active): [9]; [17]
13% (inactive) and 97% (active): [12]; [17]
inactive: [1]; at 1.2 µM -6% | [1]; at 3.7 µM -8% | [1]; at 11.0 µM -10% | [1]; at 33.0 µM -5% | [1]; at 100.0 µM 5% | [2]; at 1.2 µM -2% | [2]; at 3.7 µM -4% | [2]; at 11.0 µM -9% | [2]; at 33.0 µM -15% | [2]; at 100.0 µM -7% | [3]; at 1.2 µM -7% | [3]; at 3.7 µM -4% | [3]; at 11.0 µM 5% | [3]; at 33.0 µM 29% | [3]; at 100.0 µM 56% | [4]; at 1.2 µM -5% | [4]; at 3.7 µM -10% | [4]; [16] -25% and -10% | [4]; at 11.0 µM -13% | [4]; at 33.0 µM 5% | [4]; at 50.0 µM 2.85% and -9.8% | [4]; at 100.0 µM 17% | [5]; at 1.2 µM -6% | [5]; at 3.7 µM -6% | [5]; [16] -1% and 4% | [5]; at 11.0 µM -7% | [5]; at 33.0 µM -4% | [5]; at 50.0 µM 32.1% and -2.55% | [5]; at 100.0 µM 14% | [6]; [16] -8% and -6% | [6]; at 50.0 µM 64.8% and 1.25% | [7]; at 1.2 µM -1% | [7]; at 3.7 µM -5% | [7]; at 11.0 µM -19% | [7]; at 33.0 µM -16% | [7]; at 100.0 µM -4% | [8]; [16] -6% and -8% | [8]; [17] 7% and 40% | [8]; at 50.0 µM -28.1% and -22.4% | [9]; at 1.2 µM -5% | [9]; at 3.7 µM -5% | [9]; [16] 3% and -7% | [9]; at 11.0 µM -8% | [9]; at 33.0 µM -6% | [9]; at 100.0 µM 20% | [10]; at 1.2 µM -5% | [10]; at 3.7 µM -8% | [10]; at 11.0 µM -10% | [10]; at 33.0 µM 6% | [10]; at 100.0 µM 52% | [11]; at 1.2 µM -3% | [11]; at 3.7 µM -2% | [11]; at 11.0 µM -3% | [11]; at 33.0 µM 20% | [11]; at 100.0 µM 64% | [12]; [16] -12% and 5%
-13% (inactive) and 77% (active): [4]; [17]

S=c1nc(Cl)cc2[nH]c(Cl)cn12
inactive: [1]; at 1.2 µM 2% | [1]; at 3.7 µM 6% | [1]; at 11.0 µM 14% | [1]; at 33.0 µM 43% | [2]; at 1.2 µM -3% | [2]; at 3.7 µM -3% | [2]; at 11.0 µM -2% | [2]; at 33.0 µM 13% | [2]; at 100.0 µM 42% | [3]; at 1.2 µM 4% | [3]; at 3.7 µM 18% | [3]; at 11.0 µM 44% | [4]; at 1.2 µM 7% | [4]; at 3.7 µM 9% | [4]; [16] -132% | [4]; at 11.0 µM 27% | [5]; at 1.2 µM 3% | [5]; at 3.7 µM 4% | [5]; [16] -46% | [5]; at 11.0 µM 13% | [5]; at 33.0 µM 24% | [5]; [17] -8% | [13]; at 1.2 µM 1% | [13]; at 3.7 µM -1% | [13]; at 11.0 µM 10% | [13]; at 33.0 µM 20% | [13]; at 100.0 µM 59% | [6]; [16] -61% | [6]; [17] 3% | [6]; at 50.0 µM 47.4% | [8]; [16] -57% | [8]; [17] -39% | [9]; at 1.2 µM -4% | [9]; at 3.7 µM -3% | [9]; [16] -30% | [9]; at 11.0 µM 9% | [9]; at 33.0 µM 30% | [9]; [17] 44% | [10]; at 1.2 µM 2% | [10]; at 3.7 µM 3% | [10]; at 11.0 µM 5% | [10]; at 33.0 µM 11% | [14]; at 1.2 µM 8% | [14]; at 3.7 µM 1% | [14]; at 11.0 µM 5% | [14]; at 33.0 µM 19% | [11]; at 1.2 µM 3% | [11]; at 3.7 µM 3% | [11]; at 11.0 µM 15% | [11]; at 33.0 µM 42% | [12]; [16] -117% | [12]; [17] 10% | [15]; at 1.2 µM 1% | [15]; at 3.7 µM 3% | [15]; at 11.0 µM 14% | [15]; at 33.0 µM 44%
active: [1]; at 100.0 µM 93% | [3]; at 33.0 µM 89% | [3]; at 100.0 µM 98% | [4]; at 33.0 µM 73% | [4]; [17] 75% | [4]; at 50.0 µM 78.8% | [4]; at 100.0 µM 98% | [5]; at 50.0 µM 82.5% | [5]; at 100.0 µM 80% | [8]; at 50.0 µM 76.6% | [9]; at 50.0 µM 78.5% | [9]; at 100.0 µM 94% | [10]; at 100.0 µM 83% | [14]; at 100.0 µM 90% | [11]; at 100.0 µM 99% | [12]; at 50.0 µM 96.5% | [15]; at 100.0 µM 96%

O/N=C/C1c2ccccc2-c2ccccc21
inactive: [1]; at 1.2 µM 0% | [1]; at 3.7 µM 6% | [1]; at 11.0 µM 20% | [1]; at 33.0 µM 58% | [2]; at 1.2 µM -4% | [2]; at 3.7 µM -4% | [2]; at 11.0 µM -7% | [2]; at 33.0 µM 20% | [2]; at 100.0 µM 49% | [4]; at 1.2 µM -1% | [4]; at 3.7 µM -6% | [4]; [16] -199% | [4]; at 11.0 µM 24% | [4]; at 33.0 µM 62% | [4]; [17] 58% | [4]; at 50.0 µM 56.2% | [5]; at 1.2 µM 3% | [5]; at 3.7 µM 1% | [5]; [16] -53% | [5]; at 11.0 µM -15% | [5]; at 33.0 µM 21% | [5]; [17] -13% | [13]; at 1.2 µM -1% | [13]; at 3.7 µM -1% | [13]; at 11.0 µM 9% | [13]; at 33.0 µM 51% | [6]; [16] -59% | [6]; [17] 30% | [6]; at 50.0 µM 50.8% | [7]; at 1.2 µM -3% | [7]; at 3.7 µM -3% | [7]; at 11.0 µM -6% | [7]; at 33.0 µM 2% | [7]; at 100.0 µM 53% | [8]; [16] -57% | [8]; [17] 8% | [9]; at 1.2 µM -6% | [9]; at 3.7 µM -2% | [9]; [16] -70% | [9]; at 11.0 µM -7% | [9]; at 33.0 µM 0% | [9]; [17] -15% | [9]; at 100.0 µM 59% | [10]; at 1.2 µM -1% | [10]; at 3.7 µM -2% | [10]; at 11.0 µM -3% | [10]; at 33.0 µM 22% | [14]; at 1.2 µM 4% | [14]; at 3.7 µM -6% | [14]; at 11.0 µM -3% | [14]; at 33.0 µM 18% | [14]; at 100.0 µM 64% | [12]; [16] -102% | [12]; [17] 39% | [15]; at 1.2 µM 2% | [15]; at 3.7 µM 11% | [15]; at 11.0 µM 44%
active: [1]; at 100.0 µM 97% | [4]; at 100.0 µM 97% | [5]; at 50.0 µM 99% | [5]; at 100.0 µM 72% | [13]; at 100.0 µM 96% | [8]; at 50.0 µM 96% | [9]; at 50.0 µM 98.8% | [10]; at 100.0 µM 70% | [12]; at 50.0 µM 97.3% | [15]; at 33.0 µM 74% | [15]; at 100.0 µM 97%
